# Measured values published in the supplement of paper PMC6555819.
# Key:
# Experiment in all cases: PBM binding z-score (relative to random genomic background probes); higher = stronger binding; sequences stand for … in GC…GCGATTGACAGCGTAGAATGAAGG
# [1] = tested on: FXR:RXRa (NR concentration 270 nM, RXRa partner concentration 90 nM)
# Method in brief: (§1)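 Regression normalization was applied to scanned fluorescence from custom Agilent 4×180K protein-binding microarrays. Before scanning, arrays were incubated 1 h with ligand-free nuclear receptor dimers, and binding was detected with antibodies against each partner (one per run). Binding z-scores use the random background probes as reference.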
# [2] = tested on: LXRa:RXRa (NR concentration 270 nM, RXRa partner concentration 90 nM)
# Method in brief: as §1
# [3] = tested on: LXRa homodimer (NR concentration 270 nM)
# Method in brief: as §1
# [4] = tested on: LXRb:RXRa (NR concentration 270 nM, RXRa partner concentration 90 nM)
# Method in brief: as §1
# [5] = tested on: LXRb homodimer (NR concentration 270 nM)
# Method in brief: as §1
# [6] = tested on: PPARa:RXRa (NR concentration 270 nM, RXRa partner concentration 90 nM)
# Method in brief: as §1
# [7] = tested on: PPARg:RXRa (NR concentration 180 nM, RXRa partner concentration 90 nM)
# Method in brief: as §1
# [8] = tested on: PPARg:RXRa 270nM:90nM, anti-RXR (NR concentration 270 nM, RXRa partner concentration 90 nM)
# Method in brief: as §1
# [9] = tested on: PPARg:RXRa 30nM:10nM, anti-RXR (NR concentration 30 nM, RXRa partner concentration 10 nM)
# Method in brief: as §1
# [10] = tested on: PPARg:RXRa 90nM:30nM, anti-RXR (NR concentration 90 nM, RXRa partner concentration 30 nM)
# Method in brief: as §1
# [11] = tested on: PPARg:RXRa DBDmut IVT, anti-RXR (DBD mutation: RXRa K156A/R161A, NR concentration 270 nM, RXRa partner concentration 90 nM)
# Method in brief: as §1
# [12] = tested on: PPARg:RXRa IVT, anti-PPARg (NR concentration 270 nM, RXRa partner concentration 90 nM)
# Method in brief: as §1
# [13] = tested on: PPARg DBDmut:RXRa IVT, anti-PPARg (DBD mutation: PPARg1 K132A/R137A, NR concentration 270 nM, RXRa partner concentration 90 nM)
# Method in brief: as §1
# [14] = tested on: PPARg DBDmut IVT, anti-PPARg (DBD mutation: PPARg1 K132A/R137A, NR concentration 270 nM)
# Method in brief: as §1
# [15] = tested on: PPARg homodimer (NR concentration 180 nM)
# Method in brief: as §1
# [16] = tested on: PXR:RXRa (NR concentration 270 nM, RXRa partner concentration 90 nM)
# Method in brief: as §1
# [17] = tested on: PXR homodimer (NR concentration 270 nM)
# Method in brief: as §1
# [18] = tested on: RARa:RXR (NR concentration 270 nM, RXRa partner concentration 90 nM)
# Method in brief: as §1
# [19] = tested on: RARa homodimer (NR concentration 270 nM)
# Method in brief: as §1
# [20] = tested on: RARb:RXRa (NR concentration 270 nM, RXRa partner concentration 90 nM)
# Method in brief: as §1
Sequence,PBM binding z-score [1],PBM binding z-score [2],PBM binding z-score [3],PBM binding z-score [4],PBM binding z-score [5],PBM binding z-score [6],PBM binding z-score [7],PBM binding z-score [8],PBM binding z-score [9],PBM binding z-score [10],PBM binding z-score [11],PBM binding z-score [12],PBM binding z-score [13],PBM binding z-score [14],PBM binding z-score [15],PBM binding z-score [16],PBM binding z-score [17],PBM binding z-score [18],PBM binding z-score [19],PBM binding z-score [20]
GTTTGTAGATCAAGGTTAAGAAAGACTAAGCTAA,0.943,1.64,0.556,0.954,0.547,1.84,1.93,2.88,1.48,2.65,1.8,1.93,1.34,0.524,1.43,0.822,1.11,1.21,2.12,1.24
GCTTACGGGTTAAAGGTTATAGCATGAATAGAAT,4.76,4.09,0.422,4.17,0.397,5.9,8.86,7.5,6.81,8.18,1.96,4,0.8,1.12,1.78,4.18,0.49,6.08,1.07,2.31
TCTAGTTGGTCAAAGGTCACACGCTCGAAATGCG,6.24,5.77,4.22,5.45,1.94,6.6,12,10.1,12.1,11.5,3.58,6.36,0.719,1.69,5.16,6,2.22,7.76,3.91,4.97
CCTACTGGGCCAAGGTCCTTGATCAGTCAAAGCA,-2.77,-0.638,-0.83,-0.659,-1.31,0.607,0.83,1.73,-0.152,0.845,3.51,3.4,-1.28,-1.15,-0.287,-0.74,-0.766,-0.787,-1.65,0.256
AGAACGAGGGTAATGAGTTGATAGCACGGGTGGC,-0.398,-0.272,-0.536,-0.672,-0.615,0.387,1.08,0.119,0.202,0.182,1.74,1.31,-0.702,-0.588,-0.465,0.134,1.17,-0.279,-0.76,0.509
TCTAGCAGGCCAGAGGGTAACTCAAGAGGTACGG,0.0239,-0.0819,-0.636,-0.399,-1.36,1.15,2.11,3.56,2.38,3.26,0.667,0.376,-0.698,-0.379,0.0885,-0.174,-0.643,-0.0159,-0.296,0.332
ACTTACGGGTCAACGAGGTTATTGCACGCGTATA,6.87,5.03,1.72,4.44,0.685,5.64,5.89,5.22,1.88,3.88,3.11,3.97,1.27,2.63,3.35,5.53,5.35,5.36,1.38,4.19
TTACCAAGGGGAAAGGTCGTTGATGCACGCCTTG,1.39,1.85,-0.0678,1.81,-0.739,3.79,5.27,6.57,4.47,6.82,0.296,2.61,0.358,0.0839,1.27,2.44,0.149,2.73,-0.553,1.77
ATCGAAAGGTTGTGAGGTGAGTATACAGAAAGGC,0.714,0.605,-0.189,0.771,0.139,1.68,0.892,0.732,0.508,0.523,-0.125,0.638,0.845,0.495,0.431,0.336,0.498,1.15,0.35,1.45
TCTATTAGTTAATTAGGGCAACCGAAACAGCGGA,0.524,0.526,0.315,0.637,0.558,2.73,2.2,2.94,3.88,3.37,4.63,5.38,1.64,1.52,0.99,0.546,0.152,0.998,1.68,1.04
GCTTGTAGATCAAGGTGAAGAAAGACTAAGCTAA,-0.249,-0.317,-0.489,-0.225,-0.819,0.597,0.122,0.939,0.103,0.281,1.63,1.6,-0.514,-0.503,-0.575,-0.352,-0.243,-0.339,-0.424,0.0933
CAGCCTAGGTCAGGGCCCGTATAGGAGGAACGTT,1.56,0.731,-0.61,0.395,-1.32,1.72,0.643,0.734,-0.158,0.0498,1.27,1.55,-1.13,-1.09,0.811,-0.134,-0.829,0.752,-0.25,3.23
CAAACTAGGTCAAGGTCAAAGACGGTTTGTGCCA,6.55,5.25,3.28,4.37,1.4,6.32,9.9,8.3,6.78,8.62,8.62,8.85,4.67,5.73,5.24,4.88,2.2,5,2.69,5.16
TGAATGAGGTTAAAGATTAGGGAACGTGGCGTCG,2.45,2.05,-0.0169,1.38,0.449,3.74,3.78,4.94,2.32,4.36,2,2.99,1.53,0.276,0.705,1.33,0.337,1.98,0.424,1.97
